The results in this text go back to PubChem BioAssay (NCI).

About 83,000 compounds went through this panel and 20% of them were active in at least one assay; those are over-represented in the sample as a whole.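 Values shown are percent growth following 48 h exposure of cells in 96-well plates to a single concentration of compound; below 10 was considered active.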 Unmarked numbers belong to inactive results. The source made the active and inactive calls.

The assay concerns HS 578T breast. As to the kind of experiment: NCI-60 one-dose screen, 48 h (100 = growth as untreated, 0 = no growth, -100 = all killed). To be noted: 10 µM unless noted.
Take `O=C(Nc1ccc(-n2cc(-c3ccncc3)c(-c3ccc(Cl)c(O)c3)n2)cc1)c1cc(C(F)(F)F)cc(C(F)(F)F)c1`: the growth was -4.23% (active). Take `COc1ccc(C2CC(=O)c3c(O)cc(OC4OC(COC5OC(C)C(O)C(O)C5O)C(O)C(O)C4O)cc3O2)cc1O` (centres undefined): the growth was 106%. In the case of `O=C(NCCNCCO)c1cc([N+](=O)[O-])cc([N+](=O)[O-])c1O` it was 109%; in that of `O=Nc1ccc(O)c2ccccc12`, 53.2%. Take `CC(=O)N1CCN(CCNC(=O)n2cc(-c3ccncc3)c(-c3ccc(O)c(Cl)c3)n2)CC1`: the growth was 139%.

For `NC(=O)c1c(Nc2ccccc2)nn2cc(-c3nc4ccccc4s3)c(N)nc12`, the growth is 93.3%. Then `CC(O)CN(CCO)CCN(CCO)CC(C)O` (centres undefined), with 108%.

Turning to `COC(=O)c1ccc2[nH]c(O)c(C(=Nc3ccc(N(C)C(=O)CN4CCN(C)CC4)cc3)c3ccc(OC)cc3)c2c1`, the growth is 11.9%. In the case of `c1ccc(C(=NNc2nc3ccccc3o2)c2ccccn2)nc1` it was 44.2%; in that of `COC(=O)C(Cc1cnc[nH]1)N1CC(=O)N2[C@@H](c3ccccc3)SC[C@H]2C1=O` (some centres undefined), 106%. Then `COC(=O)c1ccc2[nH]c(O)c(C(=Nc3ccc(N(C)C(=O)CN4CCN(C)CC4)cc3)c3ccc4c(c3)OCO4)c2c1`, with 10.5%; and `Cc1ccc(NCc2cn(-c3ccc(C(=O)O)cc3)nc2-c2ccc(C(=O)O)cc2)cc1`, with 101%; and `O=C(c1ccccc1)c1ccccc1-c1ccccc1`, with -6.36% (active).

In the case of `CCCCCCC(C(=O)OCC)(C(=O)OCC)C1CCCCCC1`, the growth is 105%.
